Measured values published in PubChem BioAssay (NCATS).
Inconclusive results are not listed. Unmarked numbers belong to inactive results. Calls follow the shape of the dose curve; as a rule, active = well fitted inhibition curve with a large enough effect; inconclusive = small, poorly fitted or top-dose-only effect; inactive = no such curve, though single readings can be large or run the other way. Numbered stars: 1 amine (or outer) side, 2 acyl side, 3 side chain; on linkers, the order of the positions; unused ones are H or OH. Square brackets hold non-standard residues; d marks the D form. Peptide text beside a SMILES is read from it. X2 = CC(C)=CCc1cc(C(O)C(N[*:1])C(=O)[*:2])ccc1O

Target: Retinaldehyde dehydrogenase 3 (Homo sapiens) (UniProt P47895)
Assay: qHTS for Inhibitors of the Aldehyde Dehydrogenase Family (ALDH1A3) Primary screen (AID 2061315);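 also: plate controls were DMSO vehicle for no effect and reference inhibitor for full effect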
Conditions: ALDH inhibition qHTS; series mostly up to 56 µM; activity change, negative = inhibition: at the top concentration

SMILES | activity change, negative = inhibition
CC/C=C\[C@H](O)[C@H](O)C1=C(C)C(=O)[C@]2(O1)C(=O)N[C@@](OC)(C(=O)c1ccccc1)[C@@H]2O | -14.3% [at 28 µM]
C[C@@H]1O[C@@H](OC2C(CO)OC(OCC3OC(OC(=O)[C@]45CCC(C)(C)CC4C4=CCC6[C@@]7(C)CC[C@@H](O)[C@](C)(C(=O)O)C7CC[C@@]6(C)[C@]4(C)CC5)C(O)C(O)C3O)C(O)C2O)[C@H](O)[C@H](O)[C@H]1O (stereo not given in full) | 4.68% [at 16.9 µM]
CC1OC(OC2C(C)OC(OC3C(O)C(CO)OC(O[C@H]4CC[C@@]5(C)C(CC[C@]6(C)C5CC=C5C7[C@@H](C)[C@H](C)CC[C@]7(C(=O)O)CC[C@]56C(=O)O)C4(C)C)C3O)C(O)C2O)C(O)C(O)C1O (stereo not given in full) | 3.81% [at 16.9 µM]
CC1(C)CC[C@]2(C(=O)O)CC[C@]3(C)C(=CCC4[C@@]5(C)C(=O)C[C@H](O)[C@@](C)(CO)C5CC[C@]43C)[C@@H]2C1 (stereo not given in full) | 10.8% [at 28 µM]
COc1c2c(c(C)c3c1C(=O)OC3)OC1(C)CC(O)C34OC(OC)(CC(OC(C)=O)C3(C)C1C2)OC4(C)C (stereo not given) | 13.3% [at 28 µM]
Cc1nc2ccc(Oc3ccc(F)cc3)cc2c(=O)n1C[C@H]1CCCN(C(C)C)C1 | -5.74%
O=C(O)Cc1cn(C2OCC(O)C(O)C2O[C@@H]2O[C@H](CO)[C@@H](O)[C@H](O)[C@H]2O)c2ccccc12 (stereo not given in full) | 10.3% [at 28 µM]
CC1(C)CC[C@]2(C(=O)O)CC[C@]3(C)C(=CCC4[C@@]5(C)C[C@@H](O)[C@H](O)C(C)(C)C5CC[C@]43C)[C@@H]2[C@@H]1O (stereo not given in full) | 3.11% [at 28 µM]
CC1(C)CC[C@]2(C(=O)O)CC[C@]3(C)C(=CCC4[C@@]5(C)CC[C@H](O[C@@H]6O[C@H](C(=O)O)[C@@H](O[C@@H]7OC[C@@H](O)[C@H](O)[C@H]7O)[C@H](O)[C@H]6O)C(C)(C)C5CC[C@]43C)C2C1O (stereo not given in full) | 3.65% [at 16.9 µM]
C=C1CC[C@@H]2[C@](C)(CO)[C@H](O)CC[C@@]2(C)[C@@H]1C/C=C1/C(=O)OCC1OC(=O)/C(=C/CO)C(O)C[C@@H]1C(=C)CC[C@@H]2[C@](C)(CO)[C@H](O)CC[C@]21C (stereo not given in full) | -7.37% [at 16.9 µM]
CC1=CC(=O)CC(C)(C)C1CCC(C)O[C@@H]1O[C@H](CO)[C@@H](O)[C@H](O)[C@H]1O (stereo not given in full) | -7.3%
Cc1cc(Nc2nc(NC(C)c3ncc(F)cn3)ncc2Cl)n[nH]1 (stereo not given) | 5.27%
COC1C(=O)CCC2(CO2)C1(O)C1(C)OC1CC=C(C)C (stereo not given) | 16.7%
C=C(C(=O)O)[C@@H]1CC[C@@]2(C)CCC[C@@](C)(O)[C@@H]2C1 | 3.3%
CC(C)(C)OC(=O)N1CCC(OCc2nc(-c3ccncc3)no2)CC1 | -11.9%
C=C(C)[C@@H]1CC[C@]2(C(=O)O)CC[C@]3(C)C(CCC4[C@]5(C)C(CC[C@]43C)C(C)(C)[C@@H](O)[C@@H]5C(=O)O)C12 (stereo not given in full) | 7.32% [at 28 µM]
C=C1CC2[C@]3(C)C(=C(O)C(=O)[C@@]2(C)[C@]2(C(=O)OC)C(=O)C(C)OC(=O)[C@@]12C)C(C)(C)C(=O)CC3O (stereo not given in full) | -8.44% [at 28 µM]
COc1ccc(C2(O)c3ccccc3NC(=O)C2O)cc1 (stereo not given) | 1.21%
CC(C)=CCc1cc(C(O)C2NC(=O)CNC(=O)C(Cc3c[nH]c4ccccc34)NC(=O)C3CCCN3C(=O)CNC(=O)C(C(C)C)NC(=O)CNC2=O)ccc1O (stereo not given) (cyclo(G[X2]GVGPW); configuration not given here) | 10.1% [at 16.9 µM]
COC(=O)/C=C/C12COC(C)(C)C1C(O)C(OC(C)=O)C1(C)C2CCC2(C)C(c3ccoc3)OC(=O)C3OC321 (stereo not given) | -24.8% [at 28 µM]

SMILES | activity change, negative = inhibition
C[C@@H]1C[C@@H](O)[C@@]23CO[C@]2(CO)C[C@@H](O)CC3[C@@]12CC(c1ccoc1)OC2=O (stereo not given in full) | -22.4%
Cc1nc(N2CCN(C(=O)c3ccco3)CC2)c2c3c(sc2n1)CCCC3 | -0.128%
CC(C)C1=CCC(C)(O)C(OC2OC(CO)C(O)C(O)C2O)C1 (stereo not given) | -8.88%
CC(=O)OC(C)C(C)(O)C(=O)O[C@@H]1CC[C@]2(C)CC(=O)C(=C(C)C)C[C@H]2[C@]1(C)OC(C)=O (stereo not given in full) | -4.19% [at 28 µM]
CC(C)C[C@H](CC(=O)NO)C(=O)N[C@@H](Cc1ccc2ccccc2c1)C(=O)N[C@@H](C)C(=O)NCCN | -19.9%
COC(=O)C1=CO[C@@H](O[C@@H]2O[C@H](CO[C@@H]3O[C@H](CO)[C@@H](O)[C@H](O)[C@H]3O)[C@@H](O)[C@H](O)[C@H]2O)[C@@H]2C(CO)=CC[C@H]12 | -5.7% [at 28 µM]
COC(=O)CC[C@@H](C)[C@H]1CC[C@H]2[C@@H]3CC(=O)[C@H]4C[C@H](OC(C)=O)CC[C@]4(C)[C@H]3CC[C@]12C | -4.8%
CC1(C)C[C@H]2C3=CCC4[C@@]5(C)CC[C@H](O[C@H]6O[C@H](C(=O)O)[C@@H](O)[C@H](O)[C@H]6O[C@H]6O[C@H](CO)[C@@H](O)[C@H](O)[C@H]6O[C@@H]6O[C@H](CO)[C@@H](O)[C@H](O)[C@H]6O)[C@](C)(CO)C5CC[C@@]4(C)[C@]3(C)CC[C@@]2(C)[C@H](O[C@@H]2OC[C@H](O)[C@H](OC3O[C@H](CO)[C@@H](O)[C@H](O)[C@H]3O)[C@H]2O)[C@@H]1O (stereo not given in full) | 14.7% [at 11.2 µM]
CC1(C)CC[C@]2(C(=O)OC3OC(CO)C(O)C(O)C3O)CC[C@]3(C)C(=CCC4[C@@]5(C)CC[C@H](OC6OC(C(=O)O)C(O)C(OC7OC(CO)C(O)C(O)C7O)C6O)C(C)(C)C5CC[C@]43C)C2C1 (stereo not given in full) | 4.35% [at 16.9 µM]
COc1ccnc2[nH]cc(C(=O)C(=O)N3CCN(C(=O)c4ccccc4)CC3C)c12 (stereo not given) | 12.6%
CC(C)S(=O)(=O)NC[C@@H]1CC(c2ccc(N3CCCC3)c(F)c2)=NO1 | 27.2%
CC1=C(C(=O)OCc2ccccc2)C(c2ccc(-c3ccccc3)cc2)NC(=O)N1CCCCCC(=O)O (stereo not given) | -27.5%
O=C1C=CC2OC(c3ccccc3)C(O)C2O1 (stereo not given) | 6.98%
CO[C@@H]1[C@]2(O)C(=O)N3/C=C\C(C)(C)c4[nH]c5ccccc5c4/C=C\3C(=O)N2[C@]23[C@H](CO)C(C)(C)N2c2ccccc2[C@]13O | -3.47% [at 28 µM]
CN1C(=O)N(c2cc(Cl)cc(Cl)c2)C(=O)[C@@]1(C)Cc1ccc(Br)cc1 | -2.06%
CC(=O)O[C@@H]1[C@@H](OC(=O)/C=C/c2ccccc2)[C@H](C)O[C@@H](O[C@H]2[C@@H]3C=CO[C@@H](O[C@@H]4O[C@H](CO)[C@@H](O)[C@H](O)[C@H]4O)[C@@H]3[C@@]3(CO)O[C@@H]23)[C@@H]1OC(C)=O | -0.361% [at 16.9 µM]
COC(=O)C12CCC(C)C(C)C1C1=CCC3C4(C)CCC(OC(C)=O)C(C)(C)C4CCC3(C)C1(C)CC2 (stereo not given) | 0.734% [at 28 µM]
CC(C)CC(=O)OC1OC=C(CO[C@@H]2O[C@H](CO)[C@@H](O)[C@H](O)[C@H]2O)C2CC(O)C(O)(CO)C12 (stereo not given in full) | 11.6% [at 28 µM]
CC1=C(C(=O)OC2OC(COC3OC(CO)C(O)C(O)C3O)C(O)C(O)C2O)C(C)(C)CCC1 (stereo not given) | -16.6% [at 28 µM]
COc1cc2c(cc1OC)N1C(=O)C[C@@]34C=CC[N@+]5([O-])CC[C@H]2[C@H](CC3)[C@@]145 | -9.65%
